Screens deposited in PubChem by National Center for Advancing Translational Sciences (NCATS).
SMN2 splice enh: increases expression of the SMN2 splice variant; HEK293 SMN2-luciferase splicing reporter, luminescence, 30-36 h; Potency, µM (titrated, usually from 46.1 µM), without a hit: at the top dose activity change, positive = activation, most hits filed as activators; hit rate 2.8% among 210,000; AID 1458; note: % of control where 0% means no effect; nearly all actives have a fitted effect of over 55% in size
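qHTS luciferase splicing reporter: luminescence rises when SMN2 exon 7 is included in transfected HEK293 cells. Compound exposure lasted 30-36 h at 37C, with 4.5 mM final sodium butyrate as control, followed by a ONE-Glo read.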
ELG1 genotoxic: inducers of genotoxicity in HEK293T ELG1-luciferase cells; HEK293T ELG1-luciferase reporter, luminescence, 16 h; Potency, µM (titrated, usually from 46 µM), for inactives: at the top dose activity change, positive = activation, usual class: activators; hit rate 1.3% among 330,000; note: % of control where 0% means no effect; nearly all actives have a fitted effect of over 60% in size
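16 hr compound incubation (37 °C, 5% CO2) of HEK293T cells carrying luciferase-tagged ELG1; luciferase then measured by ONE-Glo luminescence after 30 min at RT.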
FLuc counter: firefly luciferase modulation, counter-screen for miR-21 project; P08659; purified FLuc, Km substrates, luminescence inhibition; Potency, µM (highest dose often 57.5 µM), inactives show at the highest dose activity change, negative = inhibition, usual class: inhibitors; hit rate 6.9% among 360,000;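 note: plate controls were vehicle for no effect and reference inhibitor for full effect; nearly all actives have a fitted effect of over 55% in size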
Target sequence (P08659 whole entry, looked up): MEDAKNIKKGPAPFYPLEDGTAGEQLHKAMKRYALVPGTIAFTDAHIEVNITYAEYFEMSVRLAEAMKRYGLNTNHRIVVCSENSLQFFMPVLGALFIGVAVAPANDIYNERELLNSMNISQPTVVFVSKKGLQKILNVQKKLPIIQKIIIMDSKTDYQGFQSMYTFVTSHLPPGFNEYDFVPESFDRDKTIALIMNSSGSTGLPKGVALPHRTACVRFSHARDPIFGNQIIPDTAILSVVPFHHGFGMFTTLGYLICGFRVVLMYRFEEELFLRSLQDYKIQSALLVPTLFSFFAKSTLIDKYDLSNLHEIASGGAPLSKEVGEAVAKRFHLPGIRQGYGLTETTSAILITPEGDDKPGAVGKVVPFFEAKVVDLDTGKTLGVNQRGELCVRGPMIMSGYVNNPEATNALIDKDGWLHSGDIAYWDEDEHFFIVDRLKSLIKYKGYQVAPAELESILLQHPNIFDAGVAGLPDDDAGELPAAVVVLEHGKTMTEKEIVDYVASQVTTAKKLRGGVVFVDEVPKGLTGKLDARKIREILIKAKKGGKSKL
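Purified P. pyralis luciferase (10nM final) with 10uM D-luciferin and 10uM ATP (Km levels) in 50mM Tris acetate pH 7.5, 10mM Mg acetate, 0.01% Tween-20, 0.05% BSA; qHTS 6-point titration, ~60 µM downward; luminescence read.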
ELG1 repair inh: blocks ELG1-dependent DNA repair in HEK293T cells | HEK293T ELG1-luciferase reporter, luminescence, 16 h; DNA damage induced by 5-fluorouridine | Potency, µM (series often up to 46.1 µM), for the others: top-dose activity change, negative = inhibition, usual class: inhibitors | hit rate 2.3% among 330,000 | AID 504467; note: % is set by controls: 0 for no effect and ±100 for the full control effect; nearly all actives have a fitted effect of over 55% in size
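In this reporter screen, reduction of luminescence relative to DMSO vehicle indicated activity. Compounds and 5-fluorouridine were added together to 2,000 cells per well, incubated for 16 hr at 37 °C, then developed with ONE-Glo.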
NPC1 prom act: NPC1 promoter activation. Huh7 NPC1 promoter luciferase reporter, 24 h. Potency, µM (titrated, usually from 9.22 µM), without a hit: at the top dose activation, hits mostly activators. hit rate 2.4% among 320,000; note: % of control where 0% means no effect; nearly all actives have a fitted effect of over 60% in size
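Compounds in DMSO were transferred onto Huh7 NPC1-luciferase reporter cells pre-incubated 2 h; after 24 h at 37 °C, Amplite reagent was dispensed and luminescence recorded 10 min later.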
Rab9 prom act: Rab9 promoter activation; Potency, µM (titrated, usually from 9.22 µM), for inactives: at the highest dose activation, negative = inhibition, hits mostly activators; AID 485297; hit rate 2.8% among 320,000; Huh7 Rab9 promoter-luciferase reporter, luminescence, 24 h; note: % of control where 0% means no effect; nearly all actives have a fitted effect of over 60% in size
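Stable Rab9-luc Huh7, 1500 cells/well, 2 h settle; cmpd in DMSO, 24 h, 37 °C/5% CO2; luciferase reagent 10 min RT; luminescence.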
The depositor's hits bear a star; ? = inconclusive; nt = no result shown; [ ] = another dose, or the depositor's remark. In the library only some 9.2% were active in any assay of this set; here they are far more common. Calls come from the whole dose curve; as a rule, active = well fitted curve in the direction sought with a large enough effect; inconclusive = small, poorly fitted or top-dose-only effect, or another doubt; inactive = no such curve, though single readings can be large; an effect the other way counts as inactive or inconclusive. Potency is the fitted concentration of half-maximal effect.

SMILES	SMN2 splice enh	ELG1 genotoxic	FLuc counter	ELG1 repair inh	NPC1 prom act	Rab9 prom act
COc1ccc(/C=N/Nc2cc(C)nc3ccc(OC)cc23)c(OC)c1	nt	18%	21µM*	?	-2%	3%
COc1ccc2c(c1)NC(c1cccnc1)=NC(c1ccc(F)cc1)=N2	27%	nt	?	nt	nt	nt
Cc1cc(/C=C(\C#N)C(=O)NCc2cccs2)c(C)n1-c1ccccc1F	-29%	?	2.1µM*	?	3.5µM*	3.5µM*
O=C(NCc1cccs1)c1cc(-c2cccc(Cl)c2)on1	-1%	?	-2%	?	26%	?
CC(=O)c1sc(NC(=O)c2cccc(N3C(=O)CCC3=O)c2)nc1-c1ccccc1	nt	2%	?	21%	-2%	-1%
CCOC(=O)N1CCC(=NNC(=O)c2cc3ccccc3cc2O)CC1	6%	-2%	?	5%	-1%	-2%
CC(C)(C)c1ccc(C(=O)/C=C2\NC(=O)CS2)cc1	3.2µM*	?	0.3µM*	?	0.4µM*	0.63µM*
CCc1nn2c(=O)cc(CSCC(=O)Nc3ccccc3Cl)nc2s1	nt	-1%	3%	15%	-4%	4%
Cc1ccc(OCCn2ncc3ccccc3c2=O)c(C)c1	nt	5%	-16%	2%	5%	12%
Cc1cc(C)c(OCC(=O)Nc2cccc(O)c2)cc1C	11%	5.2µM*	1.5µM*	?	10%	?
O=c1c(N2CCCCC2)csc2ccc(F)cc12	nt	nt	6µM*	nt	nt	nt
COc1cc(/C(C)=C/c2ccccc2)c2c(c1)oc1ccccc12	nt	-1%	0%	-3%	1%	3%
CCOC(=O)c1cc(-c2ccccc2)sc1NC(=O)C(C)Sc1nnnn1C (stereo not given)	-22%	-15%	2%	18µM*	-1%	9%
CCCCCn1c(CCCNC(=O)c2ccc(Cl)cc2)nc2ccccc21	-12%	nt	-14%	nt	nt	nt
Cc1ccc(C(=O)O/N=C(\N)Cc2cccs2)c(Cl)c1	nt	2.1µM*	1.2µM*	?	1.6µM*	2µM*
COc1ccc(-n2c(=O)c3c4c(sc3n(Cc3ccccc3)c2=O)CCC4)c(OC)c1	-20%	nt	4%	nt	nt	nt
O=C(COc1ccccc1)Nc1nc(-c2ccc(S(=O)(=O)N3CCOCC3)cc2)cs1	-38%	-12%	0%	?	-6%	3%
Cc1cc(C(=O)Nc2sc3c(c2C#N)CCCCC3)cs1	11µM*	0.82µM*	0.95µM*	?	?	1.1µM*
O=C(Nc1ccc(Cc2ccncc2)cc1)c1ccc(S(=O)(=O)N2CCCC2)cc1	-45%	-14%	0%	2.9µM*	-24%	-40%
CCOc1cnc(-c2ccc(OC)cc2)o1	?	?	9.5µM*	?	2.5µM*	?
CC(C)c1ccc(C(=O)NNC(=O)C2CC=CCC2C(=O)O)cc1 (stereo not given)	?	11%	17µM*	?	23%	29%
Cc1ccc2nc(C(F)C(F)(F)F)[nH]c2c1 (stereo not given)	nt	7%	19µM*	?	-4%	1%
CCOc1cccc(/C=C2\NC(=S)N(c3ccccc3)C2=O)c1O	nt	12%	5.4µM*	?	1%	?
O=C(Nc1c(C(=O)N2CCN(c3ccc(F)cc3)CC2)oc2ccccc12)c1c(F)cccc1F	nt	nt	-3%	nt	nt	nt
N#CC(C#N)=Cc1ccccc1OCc1ccccc1	nt	7%	?	-3%	-2%	0%
COc1cccc(-c2nc(NCc3cnc(C)cn3)c3ccccc3n2)c1	19%	nt	nt	nt	nt	nt
COc1ccccc1C(=O)COC(=O)COc1cccc2c1OC(C)(C)C2	nt	9.2µM*	4.8µM*	?	2µM*	2.5µM*
NC(=O)c1c(NC(=O)c2ccncc2)sc2c1CCCCCC2	nt	-4%	12µM*	?	-5%	0%
N#Cc1cc2c(OCC(O)CN3CCN(C(c4ccccc4)c4ccccc4)CC3)cccc2[nH]1 (stereo not given)	-4%	nt	nt	nt	nt	nt
